# Rows were chosen to be rich in hits. Some 2.7% of all compounds tested hit in one or more screens of this group.
# Nrf2 ARE act: activates Nrf2 signaling; AREc32 ARE-luciferase reporter (MCF7-derived line), luminescence, 24 h; Potency, µM (titrated, usually from 46.1 µM), inactives show at the highest dose activation, hits mostly activators; 410,000 compounds, 0.31% hits; AID 624171; note: potency is the fitted concentration of half-maximal effect; % of control where 0% means no effect; nearly all actives have a fitted effect of over 65% in size
#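 AREc32_Fluc, 1000 cells/well, OPTI-MEM + 5% FBS, o/n 37 deg C 5% CO2; 23 nL cpd by pin tool, 24 hr; Steady-Glo 30 min RT, luminescence.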
# Nrf2 block: inhibitors of Nrf2 signaling | A549 ARE-Fluc reporter, luciferase luminescence, 18-24 h | Potency, µM (series often up to 46 µM), for inactives: top-dose activity change, negative = inhibition, most hits filed as inhibitors | 360,000 compounds, 2.1% hits | AID 504444; note: potency is the fitted concentration of half-maximal effect; % is set by controls: 0 for no effect and ±100 for the full control effect; nearly all actives have a fitted effect of over 60% in size
#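 A549 ARE_Fluc cells (5000/well, 5% FBS OPTI-MEM) pre-incubated 2 h, then treated with compounds 18-24 h at 37C/5% CO2 in concentration-response. CellTiter-Fluor viability read first; BugLite luciferase luminescence after 15 min at room temperature gives Nrf2 activity.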
# ERG-DNA inh: inhibitors of human ERG Ets domain-DNA interaction. fluorescence polarization, His-ERG Ets domain / labelled DNA. P11308. Potency, µM (series often up to 76.9 µM), for the others: top-dose FP activity, negative = inhibition, usual class: inhibitors. AID 624246. 370,000 compounds, 0.028% hits; active = well fitted inhibition curve with a large enough effect in the polarisation, with a control signal flat; inconclusive = small, poorly fitted or top-dose-only effect, or effect the other way, or a change in a side signal; inactive = no such curve, though single readings can be large or run the other way; the % refers to the polarisation;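 note: polarization taken with two DNA probes labelled with fluorescein and Texas red; potency is the fitted concentration of half-maximal effect; % of control where 0% means no effect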
#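 His-tagged ERG Ets domain (1 uM in the protein solution; 300mM KCl, 50mM Tris-HCl, 1mM EDTA, 1mM DTT, pH 7.5) received compound, then a probe mix of 5 nM fluorescein-DNA and 100nM Texas-615-DNA. Fluorescence polarization was read for both dyes.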
# A549 tox: counter-screen for Nrf2 inhibitors: cytotoxicity in A549 cells | Potency, µM (top dose mostly 46 µM), for the others: at the top dose activity change, negative = cytotoxicity, most hits filed as inhibitors | AID 504648 | 390,000 compounds, 0.16% hits | A549 ARE-Fluc cells, CellTiter-Fluor viability, 18-24 h; note: potency is the fitted concentration of half-maximal effect; % is set by controls: 0 for no effect and ±100 for the full control effect
#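 Cytotoxicity counterscreen: CellTiter-Fluor fluorescence was measured in A549 ARE_Fluc cells after 18-24 h of compound exposure in a concentration series. The subsequent BugLite luminescent read reports ARE-luciferase activity.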
# LDHA inh: blocks human lactate dehydrogenase A. purified LDHA, NADH/diaphorase-resazurin fluorescence; hits give low values. activity change, % (values are at about 110 or 230 µM). 480,000 compounds, 0.15% hits. AID 1347041; in the data active = activity change below about -30%; inconclusive = mostly about -25% to -30%;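 note: plate controls were DMSO wells for no effect and wells without enzyme for full effect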
#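 Resorufin fluorescence (ex540/em590), read at 0 and 20 min after diaphorase/resazurin addition, reports the NADH left after a 5 min room-temperature reaction of 2 nM human LDH5 with 0.06 mM NADH and 0.2 mM pyruvate.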
# 12-LOX inh: inhibitors of human 12S-lipoxygenase ALOX12; AID 1671190; Potency, µM (top dose mostly 108 µM), for inactives: top-dose activity change, negative = inhibition, actives largely listed as inhibitors; purified 12hLO, xylenol orange hydroperoxide absorbance; P18054; 580,000 compounds, 1.1% hits; note: potency is the fitted concentration of half-maximal effect; % is set by controls: 0 for no effect and ±100 for the full control effect
# Target sequence (P18054 whole entry, looked up): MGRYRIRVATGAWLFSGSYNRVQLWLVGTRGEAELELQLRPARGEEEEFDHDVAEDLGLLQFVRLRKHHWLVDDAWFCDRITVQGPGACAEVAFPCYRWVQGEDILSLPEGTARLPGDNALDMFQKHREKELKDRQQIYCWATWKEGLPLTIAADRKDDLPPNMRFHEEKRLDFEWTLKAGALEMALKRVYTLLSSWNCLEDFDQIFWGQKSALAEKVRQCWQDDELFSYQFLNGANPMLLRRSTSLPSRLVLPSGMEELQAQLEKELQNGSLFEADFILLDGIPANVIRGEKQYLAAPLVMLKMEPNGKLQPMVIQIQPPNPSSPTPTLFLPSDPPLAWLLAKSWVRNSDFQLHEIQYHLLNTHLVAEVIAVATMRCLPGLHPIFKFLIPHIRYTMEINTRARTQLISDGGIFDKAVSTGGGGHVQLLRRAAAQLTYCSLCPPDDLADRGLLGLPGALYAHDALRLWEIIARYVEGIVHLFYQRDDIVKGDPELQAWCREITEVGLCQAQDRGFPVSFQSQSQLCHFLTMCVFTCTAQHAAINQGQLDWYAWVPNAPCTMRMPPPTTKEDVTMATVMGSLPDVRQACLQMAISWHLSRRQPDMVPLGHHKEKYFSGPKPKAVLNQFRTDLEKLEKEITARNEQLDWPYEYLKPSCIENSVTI
#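 Purified human 12hLO (150 nM final) in 25 mM Hepes, 0.01% Triton X-100, pH 7.0 was preincubated 15 min at room temperature with compound. Then 40 uM arachidonic acid was added, 30 min. Hydroperoxide was read by Fe-XO absorbance ratio 573/405 nm.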
# Active calls of the source: *; u = inconclusive; x = not tested or not shown; [ ] = dose if it differs, or a comment. Unless noted, calls come from the whole dose curve; as a rule, active = well fitted curve in the direction sought with a large enough effect; inconclusive = small, poorly fitted or top-dose-only effect, or another doubt; inactive = no such curve, though single readings can be large; an effect the other way counts as inactive or inconclusive.
SMILES,Nrf2 ARE act,Nrf2 block,ERG-DNA inh,A549 tox,LDHA inh,12-LOX inh
CCCS(=O)(=O)NC(=O)C1(C)CCCN(C(=O)CCc2ccccc2)C1 (stereo not given),x,x,x,x,x,-8%
O=C1/C(=C\c2ccco2)SC(=S)N1c1ccc(O)cc1,15%,13%,6%,-13%,-2,u
C(=N\Nc1ccccc1)/c1ccc(OCc2ccccc2)cc1,x,x,x,x,-5,u
O=[N+]([O-])c1ccccc1N/N=C\c1ccccc1Cl,10µM*,u,1%,-2%,-8,-4%
O=C(NCC(=O)N1CCN(Cc2ccccc2)CC1)c1ccc(Cl)cc1,0%,29µM*,8%,-16%,-10,-7%
CCCSc1nc2c(cnn2-c2ccc(C)cc2)c(=O)[nH]1,1%,18µM*,-1%,-22%,-3,7%[57.4 µM]
O=C(CC1SC(N2CCCC2)=NC1=O)Nc1ccc(C(=O)N2CCN(c3cccc(Cl)c3)CC2)cc1 (stereo not given),0%,21µM*,3%,u,-1,0%
O=C(/C=C/c1ccccc1)NC(NC(=S)Nc1cccc(O)c1)C(Cl)(Cl)Cl (stereo not given),16%,-13%,x,-2%,u,u
COc1ccccc1C#CC1=CC(=O)CC(C)(C)C1,14µM*,x,x,x,-1,-15%
O=C(Nc1ccccc1)N1CCC(c2nn(-c3ccc(Cl)cc3)c(=O)[nH]2)CC1,x,x,x,x,x,32µM*
Oc1ccc2ccccc2c1N=Nc1ccccn1,u,u,9%,u,-5,0%
O=C(NC1CCCCC1)N1Cc2[nH]cnc2C[C@H]1c1nc(-c2ccccc2)no1,x,x,x,x,x,26%[176 µM]
Cc1ccccc1-c1nc2ccccc2c(=O)n1/N=C/c1ccccc1[N+](=O)[O-],7%,x,-8%,2%,10,32µM*
COc1ccc(OC)c(C2C=C(C34CC5CC(CC(C5)C3)C4)NC(=S)N2)c1 (stereo not given),1%,u,2%,0%,0,32µM*
CCn1c2ccccc2c2cc(NC(C)=O)ccc21,0%,x,3%,-1%,-5,u
Cc1cc(C)n(Cc2ccc(C(=O)Nc3ccc(Br)cc3C)o2)n1,0%,-10%,3%,1%,2,35µM*
O=C1CCCC(O)=C1N=Nc1c(Cl)cc(Cl)cc1Cl,8%,10%,u,-5%,1,-24%
CC1CC1c1ccc(/C=C(\C#N)C(=O)Nc2ccc(Cl)cc2)o1 (stereo not given),6.3µM*,u,23%,-11%,-5,u
Cc1cc(NC(=O)Cc2ccccc2C)no1,0%,-9%,13%,0%,-1,u
CCCN1C(=O)/C(=C/c2ccc(N3CCCC3)c(C)c2)NC1=S,4%,21µM*,u,-16%,2,-30%
O=C(CCC1CCCC1)N1CCN(C(=O)c2cc(=O)c3ccccc3o2)CC1,x,x,x,x,-3,u
CCCN(CCC)C(=O)COc1ccc2c(C)cc(=O)oc2c1,x,x,x,x,1,-21%
CC(=O)Nc1ccc(-c2nc(N3CCCC3)sc2C)cc1,x,x,x,x,1,5.6µM*
COc1ccccc1-n1cnnc1SCC(=O)NC1CCCC1,0%,-4%,-5%,-10%,-11,-3%
CCN(CC)S(=O)(=O)c1ccc(Cl)c(NC(=S)NC(=O)C2CCCC2)c1,0%,8.2µM*,-4%,-19%,-8,16µM*
c1ccc(CN2CCC(NCc3c[nH]c4ccccc34)C2)cc1 (stereo not given),x,x,x,x,-6,u
CCNc1ccc(S(=O)(=O)N(CC)CC)cc1NCC(=O)Nc1ccccc1Cl,x,x,x,x,-16,u
CCOc1cccc(C(=O)Nc2cccc(C(F)(F)C(F)(F)OC(F)(F)C(F)(F)C(F)(F)OC(F)(F)F)c2)c1,x,x,x,x,7,-21%

# Source: PubChem (National Center for Advancing Translational Sciences (NCATS))
